Measurements published in publication PMC7862700, “An all-to-all approach to the identification of sequence-specific readers for epigenetic DNA modifications on cytosine”.

What was measured:
Test in all cases: DAPPL (digital affinity profiling via proximity ligation, sequencing); 10 mM Tris-HCl pH 7.5, 50 mM NaCl, 1 mM DTT, 4% glycerol, room temperature, 30 min; GST-TFs on glutathione beads, 16-mer random dsDNA library, 0.1% formaldehyde crosslink after washing; high values mean tight binding
[1] = target: T1, FLI1 (Homo sapiens, UniProt Q01543 1-452); conditions: protein: recombinant; tags: N-terminal GST; dsDNA, one strand shown
T1 sequence: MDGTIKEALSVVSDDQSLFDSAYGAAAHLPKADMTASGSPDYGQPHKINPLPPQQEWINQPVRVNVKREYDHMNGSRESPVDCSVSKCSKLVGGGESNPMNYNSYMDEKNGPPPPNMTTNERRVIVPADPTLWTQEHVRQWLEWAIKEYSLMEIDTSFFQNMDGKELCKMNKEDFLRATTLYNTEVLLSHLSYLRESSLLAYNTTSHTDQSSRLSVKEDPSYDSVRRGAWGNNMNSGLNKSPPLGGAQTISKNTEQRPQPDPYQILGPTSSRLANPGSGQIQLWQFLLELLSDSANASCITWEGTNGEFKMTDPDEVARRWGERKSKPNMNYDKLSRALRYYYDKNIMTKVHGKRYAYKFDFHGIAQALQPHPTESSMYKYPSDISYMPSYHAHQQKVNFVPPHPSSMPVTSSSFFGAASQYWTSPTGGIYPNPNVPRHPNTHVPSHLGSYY
Summary of the method: (§1)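 Pools of DNA-barcoded human transcription factors, expressed in yeast as GST fusions on glutathione beads and combined with a tag-only sample, were incubated with 200 nmole of a 16-mer random double-stranded DNA library. Incubation took 30 min at room temperature in Tris/NaCl/DTT/glycerol buffer and was followed by washing, 0.1% formaldehyde crosslinking, proximity ligation (BsaI/T4 ligase, 1 h, 37 °C), PCR amplification and sequencing on an Illumina NextSeq500. Binding signal is the ratio of a hexamer's read frequency for a factor to its frequency for the tag-only sample.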

[2] = target: T2, ELK1 (Homo sapiens, UniProt P19419 1-428); conditions: protein: recombinant; tags: N-terminal GST; dsDNA, one strand shown
T2 sequence: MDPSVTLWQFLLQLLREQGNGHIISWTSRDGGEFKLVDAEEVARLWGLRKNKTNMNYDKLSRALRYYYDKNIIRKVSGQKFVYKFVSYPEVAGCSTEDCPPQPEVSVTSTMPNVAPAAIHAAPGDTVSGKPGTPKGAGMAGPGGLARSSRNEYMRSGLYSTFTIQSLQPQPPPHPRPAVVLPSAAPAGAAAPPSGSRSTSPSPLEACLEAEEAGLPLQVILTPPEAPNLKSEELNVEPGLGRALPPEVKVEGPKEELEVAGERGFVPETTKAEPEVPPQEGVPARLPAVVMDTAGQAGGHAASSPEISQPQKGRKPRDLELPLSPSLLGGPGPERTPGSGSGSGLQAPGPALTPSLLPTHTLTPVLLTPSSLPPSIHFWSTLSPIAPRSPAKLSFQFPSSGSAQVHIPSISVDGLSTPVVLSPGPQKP
Summary of the method: as §1

[3] = target: T3, GABPA (Homo sapiens, UniProt Q06546 1-454); conditions: protein: recombinant; tags: N-terminal GST; dsDNA, one strand shown
T3 sequence: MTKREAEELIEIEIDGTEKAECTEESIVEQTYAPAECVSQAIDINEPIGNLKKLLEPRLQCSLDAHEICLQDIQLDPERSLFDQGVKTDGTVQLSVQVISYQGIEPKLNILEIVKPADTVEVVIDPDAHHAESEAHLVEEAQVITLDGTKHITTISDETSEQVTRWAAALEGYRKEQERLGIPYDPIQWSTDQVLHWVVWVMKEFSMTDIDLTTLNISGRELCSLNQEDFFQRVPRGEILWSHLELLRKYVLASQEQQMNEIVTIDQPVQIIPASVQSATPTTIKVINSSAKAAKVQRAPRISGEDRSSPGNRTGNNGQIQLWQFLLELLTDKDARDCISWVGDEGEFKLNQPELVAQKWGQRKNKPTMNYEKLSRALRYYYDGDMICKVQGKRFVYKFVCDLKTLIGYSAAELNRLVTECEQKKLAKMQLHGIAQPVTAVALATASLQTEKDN
Summary of the method: as §1

[4] = target: T4, ERG (Homo sapiens, UniProt P11308 1-479); conditions: protein: recombinant; tags: N-terminal GST; dsDNA, one strand shown
T4 sequence: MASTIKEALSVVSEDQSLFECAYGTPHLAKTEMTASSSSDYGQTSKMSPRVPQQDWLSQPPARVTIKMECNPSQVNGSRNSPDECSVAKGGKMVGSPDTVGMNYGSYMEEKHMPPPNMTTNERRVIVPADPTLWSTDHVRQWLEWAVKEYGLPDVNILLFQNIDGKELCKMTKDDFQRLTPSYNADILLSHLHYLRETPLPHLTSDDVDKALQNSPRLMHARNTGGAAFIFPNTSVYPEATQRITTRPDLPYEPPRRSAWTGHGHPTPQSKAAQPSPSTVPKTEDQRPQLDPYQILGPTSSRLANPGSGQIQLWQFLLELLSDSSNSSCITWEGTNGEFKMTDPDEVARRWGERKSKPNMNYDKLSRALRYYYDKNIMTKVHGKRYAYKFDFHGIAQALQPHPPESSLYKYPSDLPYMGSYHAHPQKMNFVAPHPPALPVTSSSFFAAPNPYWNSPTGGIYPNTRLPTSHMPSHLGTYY
Summary of the method: as §1

[5] = target: ELF1 (Homo sapiens, UniProt P32519 1-619); conditions: protein: recombinant; tags: N-terminal GST; dsDNA, one strand shown
Chain of ELF1 (P32519 whole entry): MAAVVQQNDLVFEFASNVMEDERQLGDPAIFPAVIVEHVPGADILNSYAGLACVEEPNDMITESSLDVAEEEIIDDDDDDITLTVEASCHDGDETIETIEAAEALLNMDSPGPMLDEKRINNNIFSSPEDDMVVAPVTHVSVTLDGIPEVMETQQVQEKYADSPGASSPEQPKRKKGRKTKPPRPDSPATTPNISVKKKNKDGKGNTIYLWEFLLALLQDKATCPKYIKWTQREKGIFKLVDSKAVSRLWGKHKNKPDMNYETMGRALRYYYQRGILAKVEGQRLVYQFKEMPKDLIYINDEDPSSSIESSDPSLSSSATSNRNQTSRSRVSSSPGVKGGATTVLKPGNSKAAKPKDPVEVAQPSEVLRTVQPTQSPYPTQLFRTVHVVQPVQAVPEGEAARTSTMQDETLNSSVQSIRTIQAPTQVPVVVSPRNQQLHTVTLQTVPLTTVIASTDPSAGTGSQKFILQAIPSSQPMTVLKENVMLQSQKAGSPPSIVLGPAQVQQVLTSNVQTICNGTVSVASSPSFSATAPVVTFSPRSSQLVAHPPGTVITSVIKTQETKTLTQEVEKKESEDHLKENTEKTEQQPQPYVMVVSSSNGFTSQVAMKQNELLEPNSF
Summary of the method: as §1

[6] = target: T5, EHF (Homo sapiens, UniProt Q9NZC4 1-300); conditions: protein: recombinant; tags: N-terminal GST; dsDNA, one strand shown
T5 sequence: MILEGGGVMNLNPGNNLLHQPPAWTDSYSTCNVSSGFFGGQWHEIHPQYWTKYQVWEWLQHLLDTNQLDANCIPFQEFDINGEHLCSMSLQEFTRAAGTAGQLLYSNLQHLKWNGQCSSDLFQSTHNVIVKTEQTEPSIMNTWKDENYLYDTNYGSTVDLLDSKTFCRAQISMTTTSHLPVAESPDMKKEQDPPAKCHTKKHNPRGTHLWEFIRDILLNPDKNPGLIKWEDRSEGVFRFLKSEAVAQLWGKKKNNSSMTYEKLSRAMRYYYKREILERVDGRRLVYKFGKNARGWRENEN
Summary of the method: as §1

[7] = target: SPI1 (Homo sapiens, UniProt P17947 1-270); conditions: protein: recombinant; tags: N-terminal GST; dsDNA, one strand shown
Summary of the method: as §1

[8] = target: SPIB (Homo sapiens, UniProt Q01892 1-262); conditions: protein: recombinant; tags: N-terminal GST; dsDNA, one strand shown
Chain of SPIB (Q01892 whole entry): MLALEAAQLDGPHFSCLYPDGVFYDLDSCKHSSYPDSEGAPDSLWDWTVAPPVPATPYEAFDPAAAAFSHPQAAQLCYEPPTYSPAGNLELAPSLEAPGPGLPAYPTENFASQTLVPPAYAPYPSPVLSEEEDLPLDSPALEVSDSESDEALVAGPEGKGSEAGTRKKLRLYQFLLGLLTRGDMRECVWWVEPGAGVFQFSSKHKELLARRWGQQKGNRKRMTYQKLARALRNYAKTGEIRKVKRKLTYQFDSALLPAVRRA
Summary of the method: as §1

[9] = target: T6, ELK3 (Homo sapiens, UniProt P41970 1-407); conditions: protein: recombinant; tags: N-terminal GST; dsDNA, one strand shown
T6 sequence: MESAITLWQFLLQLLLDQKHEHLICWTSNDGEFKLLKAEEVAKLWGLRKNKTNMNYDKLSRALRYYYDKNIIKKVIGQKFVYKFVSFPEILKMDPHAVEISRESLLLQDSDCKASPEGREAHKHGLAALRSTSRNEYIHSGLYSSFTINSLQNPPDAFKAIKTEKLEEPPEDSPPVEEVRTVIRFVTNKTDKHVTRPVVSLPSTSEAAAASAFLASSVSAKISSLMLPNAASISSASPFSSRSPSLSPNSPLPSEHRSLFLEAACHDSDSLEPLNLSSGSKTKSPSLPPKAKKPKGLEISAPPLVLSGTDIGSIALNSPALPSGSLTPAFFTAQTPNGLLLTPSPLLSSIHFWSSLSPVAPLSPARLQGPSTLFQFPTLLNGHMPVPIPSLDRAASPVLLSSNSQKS
Summary of the method: as §1

[10] = target: T7, FEV (Homo sapiens, UniProt Q99581 1-238); conditions: protein: recombinant; tags: N-terminal GST; dsDNA, one strand shown
T7 sequence: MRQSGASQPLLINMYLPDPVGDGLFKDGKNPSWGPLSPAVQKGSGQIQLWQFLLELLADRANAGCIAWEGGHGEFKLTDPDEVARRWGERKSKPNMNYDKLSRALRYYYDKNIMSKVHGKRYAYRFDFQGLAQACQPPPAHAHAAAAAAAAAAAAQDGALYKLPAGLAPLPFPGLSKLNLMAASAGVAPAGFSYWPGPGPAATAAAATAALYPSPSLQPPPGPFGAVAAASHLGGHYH
Summary of the method: as §1

[11] = target: ETV5 (Homo sapiens, UniProt P41161 1-510); conditions: protein: recombinant; tags: N-terminal GST; dsDNA, one strand shown
Chain of ETV5 (P41161 whole entry): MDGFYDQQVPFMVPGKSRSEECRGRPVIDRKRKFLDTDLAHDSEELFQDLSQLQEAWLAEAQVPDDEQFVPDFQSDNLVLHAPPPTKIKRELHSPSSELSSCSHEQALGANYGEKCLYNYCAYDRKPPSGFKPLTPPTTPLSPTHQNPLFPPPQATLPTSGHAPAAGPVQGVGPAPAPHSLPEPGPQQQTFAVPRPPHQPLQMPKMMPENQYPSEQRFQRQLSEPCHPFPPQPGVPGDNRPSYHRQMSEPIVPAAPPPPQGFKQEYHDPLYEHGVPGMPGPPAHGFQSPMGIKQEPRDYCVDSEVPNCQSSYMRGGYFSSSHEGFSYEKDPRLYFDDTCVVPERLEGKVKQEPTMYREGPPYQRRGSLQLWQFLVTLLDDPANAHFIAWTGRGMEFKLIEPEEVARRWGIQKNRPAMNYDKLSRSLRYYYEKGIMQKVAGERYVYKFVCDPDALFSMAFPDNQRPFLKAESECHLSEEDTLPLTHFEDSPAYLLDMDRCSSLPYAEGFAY
Summary of the method: as §1

[12] = target: HSF1 (Homo sapiens, UniProt Q00613 1-529); conditions: protein: recombinant; tags: N-terminal GST; chain copies: 3; dsDNA, one strand shown
Chain of HSF1 (Q00613 whole entry): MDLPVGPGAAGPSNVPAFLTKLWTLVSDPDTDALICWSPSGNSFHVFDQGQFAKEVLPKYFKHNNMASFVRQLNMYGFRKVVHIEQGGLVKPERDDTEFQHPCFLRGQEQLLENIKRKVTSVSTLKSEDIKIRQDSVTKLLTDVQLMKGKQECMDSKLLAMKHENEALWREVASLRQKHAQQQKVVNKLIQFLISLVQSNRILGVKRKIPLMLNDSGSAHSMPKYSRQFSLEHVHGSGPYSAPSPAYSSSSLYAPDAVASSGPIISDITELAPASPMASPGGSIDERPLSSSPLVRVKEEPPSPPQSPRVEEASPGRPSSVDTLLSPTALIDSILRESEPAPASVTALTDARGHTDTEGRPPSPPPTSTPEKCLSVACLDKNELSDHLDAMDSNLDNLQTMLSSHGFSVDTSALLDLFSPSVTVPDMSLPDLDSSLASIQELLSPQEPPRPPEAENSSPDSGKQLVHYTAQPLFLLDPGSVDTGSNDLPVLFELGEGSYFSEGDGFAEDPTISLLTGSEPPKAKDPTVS
Summary of the method: as §1

[13] = target: T8, SPIC (Homo sapiens, UniProt Q8N5J4 1-248); conditions: protein: recombinant; tags: N-terminal GST; dsDNA, one strand shown
T8 sequence: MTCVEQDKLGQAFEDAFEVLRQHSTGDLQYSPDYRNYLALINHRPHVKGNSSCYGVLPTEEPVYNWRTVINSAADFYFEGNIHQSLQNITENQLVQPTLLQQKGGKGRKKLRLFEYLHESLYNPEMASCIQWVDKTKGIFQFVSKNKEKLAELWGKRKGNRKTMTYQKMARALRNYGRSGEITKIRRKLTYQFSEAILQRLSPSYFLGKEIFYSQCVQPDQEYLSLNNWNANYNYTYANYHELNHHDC
Summary of the method: as §1

[14] = target: ELF4 (Homo sapiens, UniProt Q99607 1-663); conditions: protein: recombinant; tags: N-terminal GST; dsDNA, one strand shown
Chain of ELF4 (Q99607 whole entry): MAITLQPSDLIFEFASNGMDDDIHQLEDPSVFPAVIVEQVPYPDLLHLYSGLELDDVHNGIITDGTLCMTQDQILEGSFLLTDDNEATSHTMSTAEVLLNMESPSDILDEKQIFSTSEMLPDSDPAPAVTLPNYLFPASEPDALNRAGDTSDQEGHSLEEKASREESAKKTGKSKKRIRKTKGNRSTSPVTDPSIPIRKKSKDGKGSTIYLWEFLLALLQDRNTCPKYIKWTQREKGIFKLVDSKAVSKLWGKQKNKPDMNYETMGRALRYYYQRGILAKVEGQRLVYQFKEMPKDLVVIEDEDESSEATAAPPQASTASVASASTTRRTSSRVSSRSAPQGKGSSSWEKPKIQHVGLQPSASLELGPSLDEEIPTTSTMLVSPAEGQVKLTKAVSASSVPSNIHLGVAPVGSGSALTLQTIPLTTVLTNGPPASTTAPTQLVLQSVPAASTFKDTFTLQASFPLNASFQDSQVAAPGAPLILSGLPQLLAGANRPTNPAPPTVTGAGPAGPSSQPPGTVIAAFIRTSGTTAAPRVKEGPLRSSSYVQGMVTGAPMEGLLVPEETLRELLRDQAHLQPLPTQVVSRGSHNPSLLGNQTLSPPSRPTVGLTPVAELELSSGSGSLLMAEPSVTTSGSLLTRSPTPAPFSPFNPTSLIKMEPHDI
Summary of the method: as §1

[15] = target: T9, ELK4 (Homo sapiens, UniProt P28324-2 1-405); conditions: protein: recombinant; tags: N-terminal GST; dsDNA, one strand shown
T9 sequence: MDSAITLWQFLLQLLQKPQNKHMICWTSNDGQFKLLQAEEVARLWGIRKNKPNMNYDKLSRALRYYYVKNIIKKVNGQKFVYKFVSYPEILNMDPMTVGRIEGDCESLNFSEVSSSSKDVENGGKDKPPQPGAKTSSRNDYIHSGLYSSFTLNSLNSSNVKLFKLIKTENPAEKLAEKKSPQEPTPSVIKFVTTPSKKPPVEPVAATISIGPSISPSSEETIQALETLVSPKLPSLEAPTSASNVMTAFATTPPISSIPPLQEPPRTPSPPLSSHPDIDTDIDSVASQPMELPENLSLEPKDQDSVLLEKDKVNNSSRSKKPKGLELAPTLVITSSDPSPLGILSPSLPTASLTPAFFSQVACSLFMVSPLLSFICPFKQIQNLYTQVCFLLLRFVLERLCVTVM
Summary of the method: as §1

[16] = target: T10, ETV2 (Homo sapiens, UniProt O00321 1-342); conditions: protein: recombinant; tags: N-terminal GST; dsDNA, one strand shown
T10 sequence: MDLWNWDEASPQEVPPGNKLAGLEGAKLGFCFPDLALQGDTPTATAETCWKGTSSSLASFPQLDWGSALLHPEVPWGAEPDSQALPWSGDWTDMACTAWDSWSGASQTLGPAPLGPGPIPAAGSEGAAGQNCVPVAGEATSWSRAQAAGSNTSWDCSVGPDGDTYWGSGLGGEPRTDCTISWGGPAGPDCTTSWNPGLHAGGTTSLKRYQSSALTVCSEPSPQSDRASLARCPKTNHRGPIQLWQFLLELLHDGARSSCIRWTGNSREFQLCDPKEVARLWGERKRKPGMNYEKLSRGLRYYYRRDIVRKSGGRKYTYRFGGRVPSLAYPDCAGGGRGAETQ
Summary of the method: as §1

[17] = target: T11, ELF3 (Homo sapiens, UniProt P78545 1-371); conditions: protein: recombinant; tags: N-terminal GST; dsDNA, one strand shown
T11 sequence: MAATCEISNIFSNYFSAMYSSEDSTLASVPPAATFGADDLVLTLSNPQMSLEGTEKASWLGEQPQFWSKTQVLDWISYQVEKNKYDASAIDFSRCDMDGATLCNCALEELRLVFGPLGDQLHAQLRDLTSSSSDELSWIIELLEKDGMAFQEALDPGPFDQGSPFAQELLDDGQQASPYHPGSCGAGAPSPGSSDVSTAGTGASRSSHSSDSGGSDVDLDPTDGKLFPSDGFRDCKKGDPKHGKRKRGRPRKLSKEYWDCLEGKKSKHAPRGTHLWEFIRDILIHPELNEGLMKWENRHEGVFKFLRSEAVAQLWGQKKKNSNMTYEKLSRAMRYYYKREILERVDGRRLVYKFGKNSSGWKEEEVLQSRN
Summary of the method: as §1

[18] = target: CRX (Homo sapiens, UniProt O43186 1-299); conditions: protein: recombinant; tags: N-terminal GST; dsDNA, one strand shown
Chain of CRX (O43186 whole entry): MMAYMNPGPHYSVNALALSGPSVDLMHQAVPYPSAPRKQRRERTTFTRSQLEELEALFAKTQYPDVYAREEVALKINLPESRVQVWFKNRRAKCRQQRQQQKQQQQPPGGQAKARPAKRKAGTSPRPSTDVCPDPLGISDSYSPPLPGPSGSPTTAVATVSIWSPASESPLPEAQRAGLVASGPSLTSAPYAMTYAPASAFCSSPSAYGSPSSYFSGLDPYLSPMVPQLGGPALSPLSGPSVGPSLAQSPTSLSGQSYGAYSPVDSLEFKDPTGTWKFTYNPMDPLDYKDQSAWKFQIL
Summary of the method: as §1

[19] = target: ETV1 (Homo sapiens, UniProt P50549 1-477); conditions: protein: recombinant; tags: N-terminal GST; dsDNA, one strand shown
Chain of ETV1 (P50549 whole entry): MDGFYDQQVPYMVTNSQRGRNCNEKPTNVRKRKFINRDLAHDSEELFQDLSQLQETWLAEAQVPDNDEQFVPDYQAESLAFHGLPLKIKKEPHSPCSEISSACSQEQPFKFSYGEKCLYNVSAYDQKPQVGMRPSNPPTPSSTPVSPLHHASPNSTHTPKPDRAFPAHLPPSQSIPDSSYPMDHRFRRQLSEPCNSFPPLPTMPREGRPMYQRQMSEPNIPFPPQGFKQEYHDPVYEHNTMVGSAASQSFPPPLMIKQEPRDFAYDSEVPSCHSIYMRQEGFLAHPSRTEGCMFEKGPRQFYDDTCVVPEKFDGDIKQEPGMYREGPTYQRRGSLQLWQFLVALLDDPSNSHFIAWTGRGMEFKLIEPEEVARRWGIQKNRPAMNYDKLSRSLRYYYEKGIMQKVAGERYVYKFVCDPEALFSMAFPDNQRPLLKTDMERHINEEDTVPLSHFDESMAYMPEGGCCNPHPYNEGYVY
Summary of the method: as §1

TCTGCA
binding signal [1]: 1.42 fold enrichment (6-mer frequency, TF over GST control) | binding signal [2]: 1.4 fold enrichment (6-mer frequency, TF over GST control) | binding signal [3]: 1.31 fold enrichment (6-mer frequency, TF over GST control) | binding signal [4]: 1.25 fold enrichment (6-mer frequency, TF over GST control) | binding signal [5]: 1.3 fold enrichment (6-mer frequency, TF over GST control) | binding signal [6]: 1.27 fold enrichment (6-mer frequency, TF over GST control) | binding signal [7]: 1.33 fold enrichment (6-mer frequency, TF over GST control) | binding signal [8]: 1.41 fold enrichment (6-mer frequency, TF over GST control) | binding signal [9]: 1.48 fold enrichment (6-mer frequency, TF over GST control) | binding signal [10]: 1.43 fold enrichment (6-mer frequency, TF over GST control) | binding signal [11]: 1.36 fold enrichment (6-mer frequency, TF over GST control) | binding signal [12]: 1.26 fold enrichment (6-mer frequency, TF over GST control) | binding signal [13]: 1.36 fold enrichment (6-mer frequency, TF over GST control) | binding signal [14]: 1.42 fold enrichment (6-mer frequency, TF over GST control) | binding signal [15]: 1.43 fold enrichment (6-mer frequency, TF over GST control) | binding signal [16]: 1.2 fold enrichment (6-mer frequency, TF over GST control) | binding signal [17]: 1.36 fold enrichment (6-mer frequency, TF over GST control) | binding signal [18]: 1.25 fold enrichment (6-mer frequency, TF over GST control) | binding signal [19]: 1.26 fold enrichment (6-mer frequency, TF over GST control)
